# Assay outcomes as filed in PubChem.
# Many of the other results were omitted from the sample, so hits are more common in it than they were.
# DUX4 txn inh – inhibitors of DUX4-driven ZSCAN4 reporter expression, primary screen, 293T cells, Gaussia and Italica luciferase; 293T-iDUX4 ZSCAN4-Gaussia luciferase reporter, 24 h; active compounds read low; activity change, negative = inhibition, % (concentration not given with the values); hit rate 0.8% among 37,000;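 active = mean inhibition of at least 10% in the main channel, exceeding the control channel by a set limit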;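 also: 0% = median of neutral control wells and -100% = median of positive control wells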
# An asterisk follows results filed as active.
SMILES,DUX4 txn inh
C[C@H](CO)N1C[C@H](C)[C@@H](CN(C)C(=O)c2cc(Cl)cc(Cl)c2)OCc2ccccc2-c2c(n(C)c3ccccc23)C1=O,13.3
O=C(c1cccc(F)c1)N1CC(=O)N2[C@H](C1)[C@H](c1ccc(-c3ccccc3)cc1)[C@@H]2CO,0.3
C[C@@H]1CN([C@@H](C)CO)C(=O)c2cc(NC(=O)CCC(F)(F)F)ccc2O[C@@H](C)CCCCO[C@@H]1CN(C)S(=O)(=O)c1ccccc1,-0.3
COc1ccc(-c2ccc3c(c2)[C@H]2[C@H](CCN2Cc2ccncc2)[C@@H](CO)N3)cc1,7.3
C/C=C/c1ccc([C@@H]2[C@@H](CO)N3CCCCN(C(=O)Nc4cc(F)ccc4F)C[C@@H]23)cc1,-12.5*
OC[C@H]1[C@@H](c2ccc(-c3cccc(F)c3)cc2)[C@H]2CN(Cc3cncnc3)CCCCN21,4.5
C[C@@H]1CN([C@@H](C)CO)C(=O)c2c(c3ccccc3n2C)-c2ccccc2CO[C@@H]1CN(C)C(=O)c1cc(Cl)cc(Cl)c1,-42.2*
O=C(C[C@H]1C[C@@H]2c3cc(NC(=O)CC4CC4)ccc3O[C@@H]2[C@@H](CO)O1)NCCc1ccccc1,-3.1
Cc1ccccc1-c1ccc(C2[C@H]3CNC[C@@H]2N3S(=O)(=O)c2ccc(F)cc2)cc1 (stereo partly drawn),1.5
N#Cc1cccc(-c2ccc3c(c2)[C@H]2[C@H](CCN2Cc2ccncc2)[C@@H](CO)N3)c1,-47.3*
CCC(=O)N1CC2(C1)CN(C(=O)Cc1ccccc1)[C@@H](CO)c1c2c2ccc(OC)cc2n1C,1.1
CC(=O)N1CC(=O)N2[C@H](CO)[C@@H](c3ccc(-c4ccncc4)cc3)[C@@H]2C1,6.2
O=C(C[C@@H]1C[C@@H]2c3cc(NC(=O)Cc4ccncc4)ccc3O[C@@H]2[C@H](CO)O1)NCc1cc(F)ccc1F,7.1
CCC(=O)N1CCCCN2[C@@H](CO)[C@@H](c3ccc(-c4cccc(C#N)c4)cc3)[C@@H]2C1,15.5
O=C(C[C@H]1C[C@H]2c3cc(NC(=O)Nc4ccccc4F)ccc3O[C@H]2[C@H](CO)O1)NCc1ccncc1,3.6
OC[C@@H]1[C@H](c2ccc(C#Cc3ccccc3F)cc2)[C@@H]2CN(Cc3cncnc3)CCCCN12,-4.9
O=S(=O)(c1ccccc1)N1CCCCN2[C@H](C1)[C@@H](c1ccc(C#Cc3cccnc3)cc1)[C@@H]2CO,0.3
CC(C)[C@@H]1C(=O)N[C@@H](c2ccc(F)cc2)CC=CC[C@H](C)Oc2ccccc2C(=O)N1C (mixture of isomers),-2.5
O=C(C1CCC1)N1CC[C@@H]2[C@@H](CO)Nc3ccc(-c4cccc(F)c4)cc3[C@@H]21,11.0
CCCNC(=O)Nc1ccc2c(c1)C(=O)N(C)[C@H]1CC[C@H](CC(=O)Nc3ccccc3C)O[C@@H]1CO2,-0.2
O=C(C[C@H]1C[C@H]2c3cc(NC(=O)Nc4ccc(C(F)(F)F)cc4)ccc3O[C@H]2[C@H](CO)O1)NCc1ccc2c(c1)OCO2,-5.6
C[C@@H]1CCCCO[C@@H](CN(C)C(=O)Nc2cccc3ccccc23)[C@H](C)CN([C@H](C)CO)C(=O)c2cc(NC(=O)CCC(F)(F)F)ccc2O1,-2.0
COc1cccc(CN2CC3(C2)[C@H](c2ccccc2)[C@@H](CO)N3Cc2ccccc2OC)c1,-35.9*
OC[C@@H]1[C@@H](c2ccc(-c3cccc(F)c3)cc2)[C@@H]2CN(Cc3cncnc3)CCCCN12,27.1
COc1cccc(-c2ccc(C3[C@@H]4CN(C(=O)C5CCOCC5)C[C@H]3N4)cc2)c1 (stereo partly drawn),12.9
SMILES,DUX4 txn inh
C[C@H](CO)N1C[C@H](C)[C@@H](CN(C)Cc2cccc(O)c2)OCc2ccccc2-c2ccccc2C1=O,-0.1
OC[C@@H]1Nc2ccc(-c3cccc(F)c3)cc2[C@@H]2[C@H]1CCN2Cc1ccncc1,1.0
C[C@H](CO)N1C[C@H](C)[C@H](CN(C)CC2CCOCC2)Oc2cc(C#Cc3ccccc3F)ccc2S1(=O)=O,-0.8
C[C@H](NC(=O)C[C@@H]1C[C@H]2c3cc(NC(=O)Nc4ccc(C(F)(F)F)cc4)ccc3O[C@H]2[C@H](CO)O1)c1ccccc1,-13.9*
OC[C@H]1Nc2ccc(-c3cccc(F)c3)cc2[C@H]2[C@@H]1CCN2Cc1ccncc1,-19.5*
COc1cccc(CN2CCCCN3[C@H](C2)[C@@H](c2ccc(C#Cc4cccnc4)cc2)[C@@H]3CO)c1,-17.0*
OC[C@@H]1[C@@H](c2ccc(C#Cc3ccccc3)cc2)[C@H]2CN(Cc3cncnc3)CCCCN12,-3.9
C[C@@H]1CN([C@H](C)CO)C(=O)c2c(c3ccccc3n2C)-c2ccccc2CO[C@H]1CN(C)S(C)(=O)=O,7.6
CN(C)C(=O)c1ccc(-c2ccc(C3[C@@H]4CN(C(=O)Cc5ccncc5)C[C@H]3N4)cc2)cc1 (stereo partly drawn),16.3
CN1C(=O)c2cc(NC(=O)c3ccc4c(c3)OCO4)ccc2OC[C@H]2O[C@H](CC(=O)O)CC[C@H]21,5.0
C[C@@H]1CN([C@H](C)CO)C(=O)c2c(c3ccccc3n2C)-c2ccccc2CO[C@@H]1CN(C)C(=O)c1ccc(F)cc1,-5.5
